Test results from PubChem BioAssay (EPA / NIEHS).
Inconclusive results are not listed. The source holds several records for some structures; these can differ, active in one and inactive in another. The source made the active and inactive calls. The calls were made as follows, unless noted: active = hit-call score of the fitted dose curve at least 0.9, where 1 is the maximum; inactive = score below 0.9.

Columns and labels:
[1] = target: Bile acid receptor (Homo sapiens) (UniProt Q96RI1); experiment: ATG_FXR_TRANS: Attagene TRANS-FACTORIAL HepG2 Assay for Farnesoid X Receptor (FXR) (AID 2282979; active = hit-call score of the fitted dose curve at least 0.9, where 1 is the maximum;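 also: hits raise reporter mRNA above DMSO so AC50 marks FXR activation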); settings: HepG2 Attagene TRANS FXR-GAL4 reporter transcription
Summary of the method: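 Reporter transcripts from transfected HepG2 cells were measured 24 h after dosing, using RT-PCR with capillary electrophoresis of 6-FAM-labelled fragments. The read-out reflects activity of exogenous FXR-Gal4 chimera on GAL4-UAS units, with induction relative to DMSO.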

[2] = target: Hepatocyte nuclear factor 4-alpha (Homo sapiens) (UniProt P41235); experiment: ATG_HNF4a_TRANS: Attagene TRANS-FACTORIAL HepG2 Assay for human Hepatocyte Nuclear Factor 4 alpha (HNF4a) (AID 2282982; active = hit-call score of the fitted dose curve at least 0.9, where 1 is the maximum); settings: HepG2 HNF4a transactivation reporter, mRNA readout
Summary of the method: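 Multiplexed reporter assay: transfected HepG2, 24 h exposure, total RNA → oligo(dT) RT → PCR → 6-FAM extension → HpaI digest → CE fluorescence. DMSO = negative control.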

[3] = ATG_M_06_TRANS: Attagene TRANS-FACTORIAL HepG2 Assay for M06 Transcription Factor (Internal Marker) (AID 2282983; active = hit-call score of the fitted dose curve at least 0.9, where 1 is the maximum;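 also: reporter transcript level by RT-PCR then capillary electrophoresis fluorescence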); settings: HepG2 Attagene TRANS M06 internal marker reporter
Summary of the method: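 Background-control reporter readout: after 24 h chemical exposure of transiently transfected HepG2 (GAL4-UAS reporter units), mRNA quantified by RT-PCR with fluorescent labeling and capillary electrophoresis. Gain-of-signal fitting against DMSO baseline.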

[4] = target: Transcriptional activator Myb (Homo sapiens) (UniProt P10242); experiment: ATG_Myb_CIS: Attagene CIS-FACTORIAL HepG2 Assay for human Myeloblastosis (Myb) Proto-Oncogene Transcription Factor (AID 2282986); settings: HepG2 Attagene CIS-FACTORIAL Myb reporter transcription; actives raise or lower the signal
Summary of the method: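 Endogenous transcription factor activity at a Myb-responsive cis element is reported in human liver HepG2 cells after 24 h chemical treatment. Reporter mRNA is detected by RT-PCR and capillary electrophoresis fluorescence, with DMSO as baseline.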

[5] = target: Nuclear respiratory factor 1 (Homo sapiens) (UniProt Q16656); experiment: ATG_NRF1_CIS: Attagene CIS-FACTORIAL HepG2 Assay for human Nuclear Respiratory Factor 1 (NRF1) Orphan Gene (AID 2282987); settings: HepG2 NRF1 cis-element reporter, Attagene multiplex; actives raise or lower the signal
Summary of the method: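 Human hepatoma HepG2 cells carrying transfected promoter-regulated reporter units were incubated with test chemicals for 24 h. Reporter transcripts were measured by RT-PCR plus capillary electrophoresis, and endpoints derived by bidirectional fitting with DMSO as baseline.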

[6] = ATG_NFI_CIS: Attagene CIS-FACTORIAL HepG2 Assay for human Nuclear Factor I (NFI) (AID 2282989); settings: HepG2 cis-regulatory reporter, NFI response element transcription; actives raise or lower the signal
Summary of the method: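 HepG2 cells transiently transfected with cis-element-driven multiplexed reporter transcription units, dosed for 24 h. Reporter mRNA quantified by RT-PCR, fluorescent labelling, HpaI digestion and capillary electrophoresis; bidirectional fit versus DMSO baseline.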

[7] = target: Myc proto-oncogene protein (Homo sapiens) (UniProt P01106); experiment: ATG_Myc_CIS: Attagene CIS-FACTORIAL HepG2 Assay for human Myelocytomatosis (Myc) Proto-Oncogene Transcription Factor (AID 2282990); settings: HepG2, Attagene cis-reporter transcription factor activity; actives raise or lower the signal
Summary of the method: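 HepG2, transient MRTU transfection (cis promoters, endogenous TFs); 24 h dosing; TriZol RNA → oligo(dT) RT → PCR → 6-FAM primer extension → HpaI cut → CE. Bidirectional fit vs DMSO.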

[8] = ATG_NF_kB_CIS: Attagene CIS-FACTORIAL HepG2 Assay for human Nuclear Factor Kappa B (NF-kB) (AID 2282991); settings: HepG2 Attagene cis-factorial NF-kB reporter mRNA; actives raise or lower the signal
Summary of the method: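 Multiplexed cis-reporter assay in transiently transfected HepG2. 24 h treatment; RNA isolated, RT-PCR, labelled fragments resolved by CE. DMSO baseline.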

[9] = ATG_NRF2_ARE_CIS: Attagene CIS-FACTORIAL HepG2 Assay for human Nuclear Factor Erythroid 2 Related Factor 2 (NFR2) response to Antioxidant Response Elements (ARE) (AID 2282992); settings: HepG2 Attagene ARE/NRF2 reporter, transcription factor activity; actives raise or lower the signal;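 as to AC50: reporter mRNA level measured by RT-PCR and capillary electrophoresis fluorescence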
Summary of the method: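 Fluorescence intensity of reporter-specific cDNA fragments, separated by capillary electrophoresis, reflects mRNA induction in transfected HepG2 cells at 24 h. Activity is fitted bidirectionally, DMSO serving as baseline.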

[10] = ATG_Oct_MLP_CIS: Attagene CIS-FACTORIAL HepG2 Assay for human Octamer-Binding Transcription Factor (Oct) (AID 2282993); settings: HepG2 Attagene cis-factorial Oct reporter, mRNA; actives raise or lower the signal
Summary of the method: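 HepG2 cells transiently transfected with cis-promoter-driven multiplexed reporter transcription units, dosed for 24 h. Reporter mRNA quantified by RT-PCR, fluorescent labelling, HpaI digestion and capillary electrophoresis; bidirectional fits versus DMSO baseline.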

[11] = target: Cellular tumor antigen p53 (Homo sapiens) (UniProt P04637); experiment: ATG_p53_CIS: Attagene CIS-FACTORIAL HepG2 Assay for human p53 Transcription Factor (AID 2282994); settings: HepG2 p53 cis-element reporter, Attagene mRNA; actives raise or lower the signal
Summary of the method: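 Transiently transfected HepG2 (multiple cis reporter transcription units); exposure 24 h; reporter RNA via RT-PCR, 6-FAM extension, 2 h HpaI digest at 37 C, CE detection; DMSO baseline.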

[12] = BSK_3C_TissueFactor: BioMAP Diversity Plus: 3C Assay for Tissue Factor Biomarker Activity (AID 2282997); settings: BioMAP 3C HUVEC, tissue factor biomarker readout; actives raise or lower the signal
Summary of the method: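 Tissue factor on primary human umbilical vein endothelium was read by ELISA 24 h after dosing, gain or loss relative to DMSO. Cytotoxicity ran alongside via SRB (0.1%, TCA-fixed, 560 nm).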

[13] = BSK_3C_uPAR: BioMAP Diversity Plus: 3C Assay for Urokinase-type plasminogen activator receptor (uPAR) Biomarker Activity (AID 2282998); settings: BioMAP 3C HUVEC, uPAR biomarker ELISA; actives raise or lower the signal
Summary of the method: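 Human umbilical vein endothelial primary cells were exposed to test chemical for 24 h. Cell-surface uPAR was then quantified by ELISA, and responses were fitted bidirectionally against DMSO as negative control and baseline.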

[14] = BSK_3C_VCAM1: BioMAP Diversity Plus: 3C Assay for Vascular cell adhesion molecule 1 (VCAM1) Biomarker Activity (AID 2282999); settings: BioMAP 3C HUVEC, VCAM1 ELISA, cytokine-stimulated; actives raise or lower the signal
Summary of the method: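 Activity fitted in both directions relative to DMSO, with ELISA measurement of the surface marker on primary HUVEC (3C) at 24 h post-treatment; parallel SRB staining (0.1% SRB, TCA-fixed, 560 nm) flagged overt cytotoxicity.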

[15] = BSK_4H_Eotaxin3: BioMAP Diversity Plus: 4H Assay for Eotaxin 3 Biomarker Activity (AID 2283000); settings: primary human endothelial cells (HUVEC); actives raise or lower the signal
Summary of the method: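 Human umbilical vein endothelial cells (BSK_4H system) dosed with test chemical; Eotaxin-3 (CCL26) measured by ELISA 24 h after dosing. Bidirectional curve fitting relative to DMSO negative control as baseline.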

[16] = target: human Peroxisome Proliferator-activated Receptor alpha (PPARa), PPARA (gene 5465) (UniProt Q07869); experiment: ATG_PPARa_TRANS: Attagene TRANS-FACTORIAL HepG2 Assay for human Peroxisome Proliferator-activated Receptor alpha (PPARa) (AID 2283001; active = hit-call score of the fitted dose curve at least 0.9, where 1 is the maximum;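 as to AC50: potency for gain of reporter signal over DMSO so agonist or activator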)
Summary of the method: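 Transfected HepG2 cells treated with test chemical for 24 h. RNA isolated, reverse-transcribed with oligo(dT), PCR-amplified, FAM-labelled and HpaI-digested. Fragments sized by capillary electrophoresis; gain-of-signal fit relative to DMSO.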

[17] = target: Oxysterols receptor LXR-beta (Homo sapiens) (UniProt P55055); experiment: ATG_LXRb_TRANS: Attagene TRANS-FACTORIAL HepG2 Assay for human Liver X Receptor beta (LXRb) (AID 2282981; active = hit-call score of the fitted dose curve at least 0.9, where 1 is the maximum); settings: HepG2 Attagene TRANS GAL4-LXRb reporter, mRNA
Summary of the method: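 After 24 h of chemical treatment, transfected HepG2 cells yield total RNA; reporter cDNA is PCR-amplified, FAM-labelled, HpaI-cut and run on capillary electrophoresis. Signal reflects chimeric LXRb-Gal4 activity on GAL4-UAS reporters.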

[18] = target: Nuclear receptor subfamily 4 group A member 2 (Homo sapiens) (UniProt P43354); experiment: ATG_NURR1_TRANS: Attagene TRANS-FACTORIAL HepG2 Assay for human Nuclear Receptor Related Protein 1 (NURR1) (AID 2282985; active = hit-call score of the fitted dose curve at least 0.9, where 1 is the maximum); settings: HepG2 Attagene TRANS reporter, mRNA readout
Summary of the method: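 Measures transcriptional activation by an exogenous NR-Gal4 chimera in transfected HepG2 liver cells. After 24 h, reporter RNA is reverse-transcribed, amplified and resolved by capillary electrophoresis; DMSO defines baseline.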

[19] = ATG_M_32_TRANS: Attagene TRANS-FACTORIAL HepG2 Assay for M32 Transcription Factor (Internal Marker) (AID 2282984; active = hit-call score of the fitted dose curve at least 0.9, where 1 is the maximum;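 also: transcript level of a background control reporter unit measured by RT-PCR and capillary electrophoresis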); settings: HepG2 Attagene TRANS M32 internal marker reporter
Summary of the method: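 Cell-based TRANS-format assay in HepG2: exogenous chimeric GAL4 reporter units transiently expressed, compounds applied 24 h. Reporter mRNA detected by RT-PCR plus capillary electrophoresis; this readout is an internal background marker.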

Measured: AC50

Sequence of Cellular tumor antigen p53 (Homo sapiens) (P04637 whole entry, looked up): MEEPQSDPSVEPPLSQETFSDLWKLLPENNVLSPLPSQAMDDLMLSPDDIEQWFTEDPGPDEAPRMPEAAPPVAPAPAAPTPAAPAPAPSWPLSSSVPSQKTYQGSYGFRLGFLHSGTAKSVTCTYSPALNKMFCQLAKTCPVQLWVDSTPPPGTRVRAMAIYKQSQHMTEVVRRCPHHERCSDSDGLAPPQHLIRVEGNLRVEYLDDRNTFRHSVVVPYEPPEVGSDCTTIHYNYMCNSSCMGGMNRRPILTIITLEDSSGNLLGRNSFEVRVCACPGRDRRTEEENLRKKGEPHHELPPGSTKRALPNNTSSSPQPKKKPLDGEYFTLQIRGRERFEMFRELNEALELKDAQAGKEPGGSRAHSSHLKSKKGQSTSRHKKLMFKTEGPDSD
Sequence of Nuclear receptor subfamily 4 group A member 2 (Homo sapiens) (P43354 whole entry, looked up, the tested form may be a part): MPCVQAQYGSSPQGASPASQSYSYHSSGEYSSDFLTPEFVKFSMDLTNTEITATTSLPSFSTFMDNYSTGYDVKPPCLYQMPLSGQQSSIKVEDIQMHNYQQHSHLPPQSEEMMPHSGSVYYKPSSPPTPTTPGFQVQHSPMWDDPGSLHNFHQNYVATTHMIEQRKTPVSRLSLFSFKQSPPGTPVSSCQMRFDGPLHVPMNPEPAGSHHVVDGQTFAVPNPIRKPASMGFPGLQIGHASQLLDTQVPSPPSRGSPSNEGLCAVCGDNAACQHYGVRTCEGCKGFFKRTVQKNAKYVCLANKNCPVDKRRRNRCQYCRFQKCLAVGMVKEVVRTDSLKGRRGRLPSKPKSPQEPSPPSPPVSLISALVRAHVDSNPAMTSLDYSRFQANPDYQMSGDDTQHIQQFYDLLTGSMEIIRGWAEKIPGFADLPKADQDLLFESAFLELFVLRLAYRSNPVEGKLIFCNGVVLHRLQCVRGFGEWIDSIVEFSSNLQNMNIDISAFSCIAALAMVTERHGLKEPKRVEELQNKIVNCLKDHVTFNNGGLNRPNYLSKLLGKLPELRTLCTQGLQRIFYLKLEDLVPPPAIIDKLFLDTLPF
Sequence of Nuclear respiratory factor 1 (Homo sapiens) (Q16656 whole entry, looked up): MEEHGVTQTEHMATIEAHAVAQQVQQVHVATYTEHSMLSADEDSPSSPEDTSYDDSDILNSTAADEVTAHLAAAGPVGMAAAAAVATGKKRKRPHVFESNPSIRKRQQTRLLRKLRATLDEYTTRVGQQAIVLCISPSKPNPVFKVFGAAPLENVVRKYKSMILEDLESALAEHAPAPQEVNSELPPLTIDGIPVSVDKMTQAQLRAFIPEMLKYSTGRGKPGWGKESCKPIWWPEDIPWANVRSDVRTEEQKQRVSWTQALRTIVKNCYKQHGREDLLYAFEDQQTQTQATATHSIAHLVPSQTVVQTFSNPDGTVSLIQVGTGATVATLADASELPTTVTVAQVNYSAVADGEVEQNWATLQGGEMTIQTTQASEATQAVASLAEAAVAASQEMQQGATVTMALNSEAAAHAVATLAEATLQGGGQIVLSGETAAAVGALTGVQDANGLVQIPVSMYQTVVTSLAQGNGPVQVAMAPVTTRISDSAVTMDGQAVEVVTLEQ
Sequence of Transcriptional activator Myb (Homo sapiens) (P10242 whole entry, looked up): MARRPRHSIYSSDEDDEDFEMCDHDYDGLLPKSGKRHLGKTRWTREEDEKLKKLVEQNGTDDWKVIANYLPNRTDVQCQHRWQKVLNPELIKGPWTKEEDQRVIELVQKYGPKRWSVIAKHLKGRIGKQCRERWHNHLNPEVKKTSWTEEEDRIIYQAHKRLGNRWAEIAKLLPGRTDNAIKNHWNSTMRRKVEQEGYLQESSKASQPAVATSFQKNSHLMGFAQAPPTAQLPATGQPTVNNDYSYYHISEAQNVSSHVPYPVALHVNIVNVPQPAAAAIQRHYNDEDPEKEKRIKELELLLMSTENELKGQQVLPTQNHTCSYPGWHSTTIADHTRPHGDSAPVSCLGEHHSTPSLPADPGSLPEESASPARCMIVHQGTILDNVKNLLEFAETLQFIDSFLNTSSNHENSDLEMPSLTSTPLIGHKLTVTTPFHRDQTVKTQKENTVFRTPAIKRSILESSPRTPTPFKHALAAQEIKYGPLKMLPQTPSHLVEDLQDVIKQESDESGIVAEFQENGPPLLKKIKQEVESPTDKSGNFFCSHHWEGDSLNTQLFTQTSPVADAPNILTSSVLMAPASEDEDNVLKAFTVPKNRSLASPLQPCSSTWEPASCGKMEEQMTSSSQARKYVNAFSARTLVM
Sequence of human Peroxisome Proliferator-activated Receptor alpha (PPARa), PPARA (gene 5465) (Q07869 whole entry, looked up, the tested form may be a part): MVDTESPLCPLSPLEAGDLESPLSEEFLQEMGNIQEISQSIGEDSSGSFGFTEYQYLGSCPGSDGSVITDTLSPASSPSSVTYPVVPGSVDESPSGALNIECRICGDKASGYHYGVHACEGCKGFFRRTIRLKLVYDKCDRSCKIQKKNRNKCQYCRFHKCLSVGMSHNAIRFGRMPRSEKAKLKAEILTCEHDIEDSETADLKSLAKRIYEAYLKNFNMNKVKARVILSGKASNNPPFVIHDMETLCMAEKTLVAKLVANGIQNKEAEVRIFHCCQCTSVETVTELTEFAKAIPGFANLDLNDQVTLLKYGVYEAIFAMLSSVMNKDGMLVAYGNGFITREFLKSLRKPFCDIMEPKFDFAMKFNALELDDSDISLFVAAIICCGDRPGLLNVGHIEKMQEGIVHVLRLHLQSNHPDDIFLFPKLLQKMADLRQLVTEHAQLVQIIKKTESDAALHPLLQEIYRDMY
Sequence of Oxysterols receptor LXR-beta (Homo sapiens) (P55055 whole entry, looked up, the tested form may be a part): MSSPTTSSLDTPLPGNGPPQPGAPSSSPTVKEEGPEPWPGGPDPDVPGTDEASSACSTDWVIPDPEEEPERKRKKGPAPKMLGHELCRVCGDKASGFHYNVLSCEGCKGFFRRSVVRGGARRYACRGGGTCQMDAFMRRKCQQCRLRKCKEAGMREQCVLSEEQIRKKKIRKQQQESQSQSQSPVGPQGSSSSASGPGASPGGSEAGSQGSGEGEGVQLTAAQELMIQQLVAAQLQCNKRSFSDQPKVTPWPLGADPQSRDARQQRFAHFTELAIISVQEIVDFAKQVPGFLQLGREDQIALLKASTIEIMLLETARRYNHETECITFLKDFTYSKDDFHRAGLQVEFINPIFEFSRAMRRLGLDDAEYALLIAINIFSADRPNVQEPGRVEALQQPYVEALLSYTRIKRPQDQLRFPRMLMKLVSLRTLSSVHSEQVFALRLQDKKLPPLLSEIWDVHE
Sequence of Myc proto-oncogene protein (Homo sapiens) (P01106 whole entry, looked up): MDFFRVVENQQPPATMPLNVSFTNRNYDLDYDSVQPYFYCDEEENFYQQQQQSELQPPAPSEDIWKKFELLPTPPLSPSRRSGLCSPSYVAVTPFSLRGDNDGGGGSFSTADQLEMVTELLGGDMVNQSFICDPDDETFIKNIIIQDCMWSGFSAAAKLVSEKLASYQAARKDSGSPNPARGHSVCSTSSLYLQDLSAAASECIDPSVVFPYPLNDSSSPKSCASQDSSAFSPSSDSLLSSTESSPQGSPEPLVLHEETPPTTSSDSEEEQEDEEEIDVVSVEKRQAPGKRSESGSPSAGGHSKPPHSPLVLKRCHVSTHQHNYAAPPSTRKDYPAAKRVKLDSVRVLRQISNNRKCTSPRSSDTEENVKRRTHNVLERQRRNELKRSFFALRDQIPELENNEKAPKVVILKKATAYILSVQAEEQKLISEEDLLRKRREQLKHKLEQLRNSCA
Sequence of Bile acid receptor (Homo sapiens) (Q96RI1 whole entry, looked up, the tested form may be a part): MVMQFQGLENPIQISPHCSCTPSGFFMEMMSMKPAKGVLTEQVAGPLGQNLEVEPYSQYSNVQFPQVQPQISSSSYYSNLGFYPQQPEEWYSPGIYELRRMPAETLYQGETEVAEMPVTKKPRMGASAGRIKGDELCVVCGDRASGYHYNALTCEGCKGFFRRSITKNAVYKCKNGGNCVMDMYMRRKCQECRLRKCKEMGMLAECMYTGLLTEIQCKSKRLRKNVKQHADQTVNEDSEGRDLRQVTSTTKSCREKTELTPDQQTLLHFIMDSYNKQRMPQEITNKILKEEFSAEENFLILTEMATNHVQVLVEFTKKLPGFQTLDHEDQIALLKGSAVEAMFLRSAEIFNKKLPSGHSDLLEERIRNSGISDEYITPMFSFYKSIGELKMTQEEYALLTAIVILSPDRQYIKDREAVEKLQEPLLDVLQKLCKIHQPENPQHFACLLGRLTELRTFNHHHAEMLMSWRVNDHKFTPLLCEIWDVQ
Sequence of Hepatocyte nuclear factor 4-alpha (Homo sapiens) (P41235 whole entry, looked up): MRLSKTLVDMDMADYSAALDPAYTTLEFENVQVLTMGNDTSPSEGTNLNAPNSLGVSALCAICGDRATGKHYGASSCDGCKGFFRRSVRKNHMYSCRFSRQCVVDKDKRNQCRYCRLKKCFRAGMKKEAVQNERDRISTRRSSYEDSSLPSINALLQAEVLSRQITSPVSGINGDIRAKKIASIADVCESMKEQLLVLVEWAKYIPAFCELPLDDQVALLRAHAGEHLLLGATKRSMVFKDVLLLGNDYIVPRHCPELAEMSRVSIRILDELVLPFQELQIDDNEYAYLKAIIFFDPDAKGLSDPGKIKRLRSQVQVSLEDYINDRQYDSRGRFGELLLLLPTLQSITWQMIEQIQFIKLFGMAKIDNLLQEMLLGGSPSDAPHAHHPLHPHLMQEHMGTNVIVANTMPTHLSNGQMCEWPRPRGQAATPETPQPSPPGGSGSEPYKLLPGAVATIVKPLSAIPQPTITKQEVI

O=c1[nH]sc2ccccc12
active: [6] 45.9 µM | [9] 6.26 µM | [11] 42.6 µM | [12] 8.49 µM | [13] 15 µM | [14] 8.74 µM | [15] 8.99 µM
not listed: [17] | [18] | [19]
inactive: all other assays above

O=C=NCCCCCCN=C=O
not listed: [2] | [10] | [16] | [18] | [19]
inactive: all other assays above

Cc1ccc(C(C)C)cc1
not listed: [1] | [2] | [8] | [19]
inactive: all other assays above

CCCCCCCC[Si](OCC)(OCC)OCC
inactive: [17] | [3] | [19] | [18] | [4] | [5] | [6] | [7] | [8] | [10] | [11] | [12] | [13]
active: [5] 147 µM | [6] 155 µM | [11] 78.4 µM | [14] 18.9 µM | [15] 30.9 µM

NC(=O)c1nc(-c2cccc(-c3cc(F)ccc3OCC(F)(F)C(F)(F)F)c2)n[nH]1
active: [18] 50.1 µM | [9] 8.83 µM | [12] 29.7 µM | [13] 26.6 µM | [14] 35.7 µM | [15] 37 µM
not listed: [2] | [3] | [10] | [16] | [17]
inactive: all other assays above

CCCCCCCCCCCO
active: [12] 36.4 µM | [13] 34.2 µM | [14] 36.3 µM | [15] 31.6 µM | [16] 100 µM
not listed: [2] | [3] | [10] | [17] | [19]
inactive: all other assays above
